High-throughput results: PubChem BioAssay, National Center for Advancing Translational Sciences (NCATS)
RE007 growth inh: qHTS Assay for Inhibitors of the HIV-1 protein Vpr; S. pombe RE007 Vpr strain, BacTiter-Glo ATP luminescence, 24 h; Potency, µM (top dose mostly 92.2 µM), without a hit: top-dose activity change, negative = less growth, actives largely listed as inhibitors; 0.21% of 360,000 active; AID 651644, 2012; active = well fitted falling curve with a large enough effect; inconclusive = small, poorly fitted or top-dose-only effect; inactive = no such curve, though single readings can be large or run the other way; also: % is scaled to controls: 0 for no effect and ±100 for the full control effect; nearly all actives have a fitted effect of over 50% in size
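Fission yeast strain RE007, carrying one chromosomally integrated HIV-1 vpr copy, was seeded at OD 0.01 in PMG+AL medium with 23 nL pinned compound. After 24 h at 30 °C and 99% humidity, viability was read by BacTiter-Glo luminescence.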
Tb PYK inh: qHTS of Trypanosoma Brucei Inhibitors. Potency, µM (titrated, usually from 76.8 µM), inactives show at the top dose activity, negative = inhibition, hits mostly inhibitors. AID 624173, 2012. TbPYK enzyme, Kinase-Glo Plus ATP luminescence, 45 min. pyruvate kinase (Trypanosoma brucei), Q57TT1. 0.12% of 410,000 active; also: % is scaled to controls: 0 for no effect and ±100 for the full control effect; nearly all actives have a fitted effect of over 50% in size
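Readout: single end-point luminescence (Kinase-Glo Plus, 10 min). Reaction conditions were TbPYK/substrate plus 130 uM ADP, 45 min at RT, pH 7.2 TEA buffer. No-enzyme wells served as controls, and data were normalized before concentration-response fitting.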
NS1 inh: qHTS Assay for Inhibitors of Influenza NS1 Protein Function | Potency, µM (top dose mostly 46.1 µM), for the others: at the top dose activity, positive = more growth | 0.4% of 270,000 active; calls by dose curve; also: actives are rising curves; nearly all actives have a fitted effect of over 50% in size
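S. cerevisiae expressing influenza A NS1, grown in glucose, washed, then diluted 1:100 into pH 6.0 -URA galactose medium with 23 nl compound. Growth recovery read as OD600; NS1-free strain serves as control.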
LmPK inhibitor: qHTS Assay for Inhibitors of Leishmania Mexicana Pyruvate Kinase (LmPK). Q27686. purified LmPK, Kinase-Glo ATP luminescence, 1 h. Potency, µM (doses to about 57.5 µM), for the others: at the highest dose activity change, negative = inhibition, most hits filed as inhibitors. 0.37% of 290,000 active. AID 1721, 2009; also: % is scaled to controls: 0 for no effect and ±100 for the full control effect
Target sequence (Q27686 whole entry, looked up): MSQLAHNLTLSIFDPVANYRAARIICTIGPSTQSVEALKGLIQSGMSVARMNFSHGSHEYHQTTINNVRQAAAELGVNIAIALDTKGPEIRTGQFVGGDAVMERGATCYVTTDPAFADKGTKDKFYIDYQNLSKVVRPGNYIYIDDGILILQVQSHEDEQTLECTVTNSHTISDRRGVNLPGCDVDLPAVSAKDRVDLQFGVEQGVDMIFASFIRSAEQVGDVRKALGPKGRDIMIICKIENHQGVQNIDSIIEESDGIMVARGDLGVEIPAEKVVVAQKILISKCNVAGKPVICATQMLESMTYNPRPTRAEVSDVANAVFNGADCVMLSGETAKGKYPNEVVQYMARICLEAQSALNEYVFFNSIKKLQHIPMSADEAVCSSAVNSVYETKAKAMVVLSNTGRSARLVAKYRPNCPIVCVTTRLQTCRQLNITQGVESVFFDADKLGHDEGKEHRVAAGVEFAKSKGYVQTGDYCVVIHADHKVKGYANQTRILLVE
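Purified LmPK (0.1 nM) converted ADP (0.1 mM) to ATP with PEP (0.5 mM) in imidazole buffer pH 7.2 with KCl and MgCl2, 1 h at room temperature. ATP was read by Kinase-Glo luminescence; data normalized to uninhibited and no-enzyme controls.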
* = called active by the depositor; ? = inconclusive; . = not tested or not shown; ! = a repeat was not active; [ ] = remark or other dose. Most compounds without a hit are left out; they make up all but 0.77% or so of the library. Unless noted, calls follow the shape of the dose curve; as a rule, active = well fitted curve in the direction sought with a large enough effect; inconclusive = small, poorly fitted or top-dose-only effect, or another doubt; inactive = no such curve, though single readings can be large; an effect the other way counts as inactive or inconclusive. Potency is read from the fitted curve at half-maximal effect.

SMILES | RE007 growth inh | Tb PYK inh | NS1 inh | LmPK inhibitor
COc1ccc(C2=CC(=O)C=CC2=O)cc1 | . | . | -140% | 2.5µM*
CCOC(=O)c1cnn(-c2ccc(OC)cc2)c1C1CCN(C(=O)OC(C)(C)C)CC1 | . | 14% | . | .
O=C1c2ccccc2C(=O)c2c1ccc(O)c2O | ? | -21% | . | .
COC(=O)N[C@H](C(=O)N[C@@H](Cc1ccccc1)[C@@H](O)CN(Cc1ccc(-c2ccccn2)cc1)NC(=O)[C@@H](NC(=O)OC)C(C)(C)C)C(C)(C)C | . | -4% | . | .
O=C(N/N=C/c1cccnc1)c1[nH]ncc1Br | -27% | -13% | 6% | 18µM*
CN(C)S(=O)(=O)c1cccc(COC(=O)CN2CCCCCC2=O)c1 | 12% | -1% | 15% | -2%
COc1ccc(S(=O)(=O)N2CCN(C3CCCCCCC3)CC2)cc1 | 11% | 3% | 3% | -3%
CCCOc1ccc(N2C(=O)CC(N3CCC(O)(c4cccc(C(F)(F)F)c4)CC3)C2=O)cc1 (stereo not drawn) | 32µM* | -6% | -130% | 1%
Cc1ccc(N2C(=O)NC(=O)C3(Cc4ccccc4N4CCCC43)C2=O)cc1 (stereo not drawn) | 9% | 10% | ? | -1%
Cc1ccc(Nc2c(-c3ccc(C)o3)nc3cnccn23)cc1 | 7.9µM*! | -24% | -13% | -7%
O=C(O)c1ccc2nc(-c3cc4cccc(O)c4oc3=O)[nH]c2c1 | . | 20µM* | . | .
CCCCC(=O)Nc1nnc(SCc2cc(=O)n3cc(C)ccc3n2)s1 | . | 0% | . | .
COc1ccc(C(=O)[C@H](Br)[C@H](Br)C(=O)O)cc1 | . | . | -56% | .
O=[N+]([O-])c1ccc(Nc2ccccc2)c2nonc12 | . | -4% | -47% | -12%
COc1ccc(/C=N/n2c(-c3n[nH]c4c3CCC4)n[nH]c2=S)c(OC)c1OC | 43% | -38% | 2% | -8%
Cc1cccc2c1N(Cc1ccccc1OCCC(C)C)C(=O)C2=O | . | 3% | . | .
CN(C)c1ccc(N/C=C/C(=O)c2ccco2)cc1 | -23% | ? | -2% | 7.1µM*
S=c1[nH]nc(-c2ccccc2)n1Cc1ccccc1 | 4% | ? | 9% | 10µM*
COc1ccc2c(c1)sc1nc(-c3ccccc3)cn12 | ? | ? | -122% | 13µM*
CCC(C)S(=O)(=O)c1oc(-c2cccs2)nc1S(=O)(=O)c1ccccc1 (stereo not drawn) | . | 1% | . | .
CN(C)c1ccc(-c2ccccc2)nn1 | -11% | -18% | -14% | 25µM*
COc1ccc(N2C(=O)CC(N3CCC(O)(c4ccc(Br)cc4)CC3)C2=O)cc1 (stereo not drawn) | 32µM* | 2% | -241% | -1%
Cc1ccsc1C=C1C(=O)c2ccccc2C1=O | ? | -8% | -87% | 14µM*
Cc1ccc(-n2c(-c3ccncc3)n[nH]c2=S)cc1C | 0% | ? | 12% | -2%
CC(=O)Oc1cccc(N2C(=O)C3C4C=CC(C4=C(C)C)C3C2=O)c1 (stereo not drawn) | 35µM* | -23% | -101% | -1%
SMILES | RE007 growth inh | Tb PYK inh | NS1 inh | LmPK inhibitor
CCCCc1nc2c(c3c1C[C@H](C)OC3)CN(C(=O)c1ccco1)CC2 | . | . | . | 0%[11.5 µM]
Cc1ccc(NCc2n[nH]c(=S)n2-c2ccccc2)cc1 | 6% | 2.8µM* | 0% | 2%
S=c1[nH]nc(-c2ccc(Br)cc2)n1Cc1ccco1 | 14% | 5.6µM* | -31% | 22µM*
Cc1cccc(-n2c(Cc3ccccc3)n[nH]c2=S)c1 | 21% | ? | 3% | 7.1µM*
O=C(CCCOc1ccc(Cl)cc1)N1CCCCC1 | -9% | 5% | -18% | -14%
CCCOc1ccc(N2C(=O)CC(N3CCC(c4nncn4CC)CC3)C2=O)cc1 (stereo not drawn) | 13µM* | 5% | -233% | 2%
O=C(Sc1ccc(Cl)cc1)c1ccccn1 | 22µM* | -7% | . | .
CCCCS(=O)(=O)/C=C\C1C2C=CC(C2)C1S(=O)(=O)CCCC (stereo not drawn) | 6% | -1% | -4% | 4%
O=C(O)c1cccc(SSc2cccc(C(=O)O)c2)c1 | . | . | -6% | .
O=C(Nc1ccccc1)c1ccc(CSc2ccccn2)cc1 | ? | ? | 28% | 13µM*
COc1cccc(C(=O)NCCc2csc3nc(-c4ccccc4F)nn23)c1OC | . | 0% | . | .
COc1cc(C2CC(=O)Nc3n[nH]c(-c4ccccc4)c32)cc(OC)c1OC (stereo not drawn) | 10% | 3% | -12% | 7%
Cc1ccc(-c2cc3nc(C)cc(NCc4ccco4)n3n2)cc1 | ? | 1% | -44% | 28µM*
O=c1cnc2cnc(OCc3ccccc3)nc2n1Cc1ccc(F)cc1 | . | 1% | . | .
CCN(CCO)C[C@H]1CCC[C@H]2CCCC[C@@H]21 | . | . | -1% | .
CC(C)c1cnc2c(c1SCc1ccc([N+](=O)[O-])cc1)c(=O)n(C)c(=O)n2C | . | 10µM* | . | .
COc1ccccc1-n1c(COc2ccccc2-c2ccccc2)nnc1SCC(=O)c1c(N)n(C)c(=O)n(C)c1=O | 8% | -7% | 3.5µM* | 7%
COc1ccc(-c2nc(SCC(=O)Nc3ccc4c(c3)OCO4)c(-c3ccccc3)[nH]2)cc1 | . | -2% | . | .
FC(F)(F)c1cccc(NCc2n[nH]c(=S)n2C2CCCCC2)c1 | 36% | 13µM* | . | ?
CC(N)C(=O)NCC(=O)NC1CSSCC(C(=O)O)NC(=O)C(CO)NC(=O)C(C(C)O)NC(=O)C(Cc2ccccc2)NC(=O)C(C(C)O)NC(=O)C(CCCCN)NC(=O)C(Cc2c[nH]c3ccccc23)NC(=O)C(Cc2ccccc2)NC(=O)C(Cc2ccccc2)NC(=O)C(CC(N)=O)NC(=O)C(CCCCN)NC1=O (stereo not drawn) | . | 2% | . | .
CC(C)(C)c1ccc(C(=O)Nc2ccc(C(=O)OCc3cc(=O)n4ccsc4n3)cc2)cc1 | . | 4% | . | .
O=C(CSc1nc(=O)n(CCN2CCOCC2)c2c1CCC2)Nc1ccc(Cl)c(Cl)c1 | . | 6% | . | .
CC1(OC(=O)CCc2ccccc2)C(=O)C=C2C=C(c3ccsc3)OC=C2C1=O (stereo not drawn) | . | . | 1.3µM* | 0%
COc1ccc(-c2n[nH]c(=S)n2-c2ccc(Br)cc2)cc1OC | 11% | 4µM* | -4% | 18µM*
CC(C)c1cccc(-c2csc(C(O)c3ccc(F)cc3)n2)c1 (stereo not drawn) | ? | -5% | . | .
Cc1ccc(-n2c(SCC(N)=O)nc3c(oc4ccccc43)c2=O)cc1C | . | 6% | . | .
CCN(C(=O)COC(=O)c1[nH]c(C)c(C(C)=O)c1C)C1CCS(=O)(=O)C1 (stereo not drawn) | 12% | 4% | 3% | 0%
